Reference: PubChem BioAssay (Tox21)
Results filed as inconclusive are left out. A call without a number means that no potency is given here. Active and inactive are the calls of the source. The call rests on the fitted dose curve; in most records, active means well fitted activation curve with a large enough effect in the repeat runs; inconclusive means weak or mixed curves, or effect the other way; inactive means no such curve, though single readings can be large or run the other way.

assay: qHTS assay to identify small molecule agonists of the retinoic acid receptor (RAR) signaling pathway (AID 1159553); conditions: C3RL4 RARE luciferase reporter, agonist, 6 h; series mostly up to 73.3 µM
Source text: National Center for Advancing Translational Sciences [NCATS] NIH Chemical Genomics Center [NCGC] U.S. Environmental Protection Agency [EPA] National Institutes of Environmental Health Sciences [NIEHS] National Toxicology Program [NTP] Assay overview: All-trans Retinoic acid (atRA) is the potent natural metabolite of retinol and plays an important role in normal embryonic development and maintenance of cellular phenotype in adult animals. atRA is the activating ligand for the retinoic acid receptors (RARs) which form heterodimers with retinoid X receptors (RXRs) on the retinoic acid response element (RARE). Through activation of the RAR/RXRs nuclear receptors, atRA regulates the transcription of a large number of protein-coding genes and regulatory RNAs. Intracellular levels of atRA are controlled by the retinol signaling pathway (RSP) that regulates the biosynthesis and catabolism of atRA to maintain physiological levels. Chemicals that interfere with the RSP can cause abnormal intracellular levels of atRA and therefore are potential developmental toxicants. To assess compounds for the potential adverse effect on embryonic development through interfering with retinol signaling, a cell-based RARE luciferase reporter gene assay was used. C3RL4 cell line (OARSA/CFSAN/FDA, Laurel, MD) was used to screen Tox21 10K compound library for identifying activators of the RSP.
Assay Protocol Summary: C3RL4 cells were seeded at 1,000/well in 5 uL of assay medium into white solid 1,536-well tissue culture plates (Greiner Bio-One North America Inc. Monroe, NC) using a Multidrop Combi (Thermo Scientific, Waltham, MA) dispenser. After incubation at 37 C and 5% CO2 for an overnight, 23 nL of compounds dissolved in DMSO, positive control or DMSO only were transferred by a Pintool station (Kalypsys, San Diego, CA). After 6 hr incubation at 37 C and 5% CO2, 5 uL of Amplite Luciferase reagent (AAT Bioquest Inc. Sunnyvale, CA) was added to each assay plate using a Flying Reagent Dispenser (FRD) (Aurora Discovery, San Diego, CA). Luminescence was quantified on a ViewLux plate reader (PerkinElmer, Waltham, MA) after 30 min incubation at room temperature.
Potency means the concentration at half of the fitted maximal effect.

Row | Compound | Potency
1 | Nc1ncnc2c1ncn2[C@@H]1O[C@H](CO)[C@@H](O)[C@H]1O | inactive
2 | COC(=O)C(C)(C)C | inactive
3 | c1ccc(CCNc2nc(-c3ccccc3)cs2)cc1 | 2.11 µM (active)
4 | COC(=O)/C=C/C(C)=C\C=C\C(C)=C\C=C\C=C(C)\C=C\C=C(C)\C=C\C(=O)O | 61.1 µM (active)
5 | CCC1=C(C)CN(C(=O)NCCc2ccc(S(=O)(=O)NC(=O)NC3CCC(C)CC3)cc2)C1=O (stereo not given) | inactive
6 | Cc1c(Cl)cccc1Nc1ccccc1C(=O)O | inactive
7 | CC(CN=Cc1ccccc1O)N=Cc1ccccc1O (stereo not given) | inactive
8 | COc1cccc([C@H](O)C2CCN(CCc3ccc(F)cc3)CC2)c1OC | inactive
9 | CC(C)(C)c1ccc(CCC=O)cc1 | inactive
10 | Clc1ccccc1-c1nc(-c2ccncc2)no1 | 2.11 µM (active)
11 | C=CC(=O)NC(C)(C)C | inactive
12 | CCCc1ccc(OC)cc1 | inactive
13 | C=CCCC | inactive
14 | C=CC(=O)OCCCCCCCCCC | inactive
15 | Oc1ccc(Oc2ccccc2)cc1 | inactive
16 | CCOC(C)OCC | inactive
17 | Cc1ccc(Cl)c(OCC(O)CNC(C)(C)C)c1 (stereo not given) | inactive
18 | C/C=C1\[C@H]2C=C(C)C[C@]1(N)c1ccc(=O)[nH]c1C2 | inactive
19 | CC1=C(C)C(=O)C(C(CCCCCC(=O)O)c2ccccc2)=C(C)C1=O (stereo not given) | inactive
20 | O=C1OC(=O)C2CC=CCC12 (stereo not given) | inactive

Row | Compound | Potency
21 | CCc1ccc2c(c1)C(=O)c1ccccc1C2=O | 1.72 µM (active)
22 | O=c1[nH][nH]c2ccccc12 | inactive
23 | O=C(NC1CCN(CCc2c[nH]c3ccccc23)CC1)c1ccccc1 | inactive
24 | COc1ccc(/C=C/c2cc(OC)cc(=O)o2)cc1 | 2.79 µM (active)
25 | CC1=C(C)C(=O)C(CCCCC#CCCCC#CCO)=C(C)C1=O | inactive
26 | O=C1C=CCCC1 | inactive
27 | O=C(O)c1ccccc1-n1cc(C(=O)O)c(=O)c2cc(Nc3c(F)cc(F)cc3Cl)c(Cl)cc21 | inactive
28 | C[C@H](CN1CCCC1)C(=O)c1ccc(C(F)(F)F)cc1 | inactive
29 | CC(C)Cc1nccs1 | inactive
30 | Cc1cccc(C)c1NC(=O)CN1CCCC1 | inactive
31 | CC(COc1ccccc1)NC(C)C(O)c1ccc(O)cc1 (stereo not given) | inactive
32 | CC(C)C/C=C(\C=O)c1ccccc1 | inactive
33 | Cc1ccccc1CCO | inactive
34 | Cc1c(-c2cccnc2)c2ccccc2n1CCCCC(=O)O | 43.3 µM (active)
35 | O=C(N[C@@H](Cc1ccccc1)[C@@H](O)C(=O)N1C[C@@H](O)[C@@H](O)C1)c1cc2cc(Cl)ccc2[nH]1 | inactive
36 | CC1(C)CC(O)CC(C)(C)N1[O] | inactive
37 | CCc1ccc(C(=O)C(C)CN2CCCCC2)cc1 (stereo not given) | inactive
38 | O=C1CCCN1CCO | inactive
39 | CC(C)(C)N | inactive
40 | Cc1nc2sccn2c(=O)c1CCN1CCC(=C(c2ccc(F)cc2)c2ccc(F)cc2)CC1 | inactive
